Assay results as given in PubChem BioAssay AID1159580 (chemical genetic matrix, 2015).
In all, about 5,500 compounds went through this assay and about 2,000 (36%) were called active. Roughly 18% stayed inconclusive and do not appear here. No stated cut-off is given here; in the data, active means normalized growth mostly below about 0.91 (no sharp cut-off); inconclusive means no clear call, values can overlap the other calls; inactive means mostly above about 0.92. The list shows a part of the results.

Assay: chemical genetic growth profiling, strain panel (AID 1159580);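 further: tested at 20 µM; growth read once vehicle control cultures reached saturation at 30 °C; 1 = growth at the plate median or of vehicle wells; lower values mean less growth of the strain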
Conditions: S. cerevisiae deletion strains, growth OD
[1] = locus YAL013W, strain DEP1, hits give low values
[2] = locus YBR229C, strain ROT2, hits give low values
[3] = locus YDL101C, strain DUN1, hits give low values
[4] = locus YDL134C, strain PPH21, hits give low values
[5] = locus YDR150W, strain NUM1, hits give low values
[6] = locus YEL061C, strain CIN8, hits give low values
[7] = locus YGR078C, strain PAC10, hits give low values
[8] = locus YHR030C, strain SLT2, hits give low values
[9] = locus YHR087W, strain rtc3, hits give low values
[10] = locus YJR043C, strain POL32, hits give low values
[11] = locus YJR075W, strain HOC1, hits give low values
[12] = locus YKL190W, strain CNB1, hits give low values
[13] = locus YLR039C, strain RIC1, hits give low values
[14] = locus YLR058C, strain SHM2 (second series), hits give low values
[15] = locus YLR085C, strain ARP6, hits give low values
[16] = locus YLR262C, strain YPT6, hits give low values
[17] = locus YML094W, strain GIM5, hits give low values
[18] = locus YMR219W, strain ESC1, hits give low values
[19] = locus YMR263W, strain SAP30, hits give low values
[20] = locus YNL153C, strain GIM3, hits give low values
[21] = locus YNL298W, strain CLA4 (second series), hits give low values
[22] = locus YNL322C, strain KRE1, hits give low values
[23] = locus YNR030W, strain Alg12, hits give low values
[24] = locus YPL055C, strain LGE1, hits give low values
[25] = locus YPL241C, strain CIN2, hits give low values
[26] = locus YPR135W, strain CTF4, hits give low values
[27] = locus YAR019C, strain CDC15, hits give low values
[28] = locus YBL105C, strain PKC1, hits give low values
[29] = locus YBR135W, strain CKS1, hits give low values
[30] = locus YBR136W, strain MEC1, hits give low values
[31] = locus YBR160W, strain CDC28, hits give low values
[32] = locus YDL017W, strain CDC7, hits give low values
[33] = locus YDL028C, strain MPS1, hits give low values
[34] = locus YDL108W, strain KIN28, hits give low values
[35] = locus YDL132W, strain cdc53, hits give low values
[36] = locus YDL214C, strain PRR2, hits give low values
[37] = locus YDR052C, strain DBF4, hits give low values
[38] = locus YDR054C, strain cdc34, hits give low values
[39] = locus YDR226W, strain ADK1, hits give low values
[40] = locus YDR477W, strain SNF1, hits give low values
[41] = locus YER123W, strain YCK3, hits give low values
[42] = locus YER133W, strain GLC7, hits give low values
[43] = locus YFL009W, strain cdc4, hits give low values
[44] = locus YFL029C, strain CAK1, hits give low values
[45] = locus YFR003C, strain YPI1, hits give low values
[46] = locus YFR019W, strain FAB1, hits give low values
[47] = locus YFR028C, strain CDC14, hits give low values
[48] = locus YGR040W, strain KSS1, hits give low values
[49] = locus YGR052W, strain FMP48, hits give low values
[50] = locus YGR092W, strain DBF2, hits give low values
[51] = locus YHR079C, strain IRE1, hits give low values
[52] = locus YHR082C, strain KSP1, hits give low values
[53] = locus YHR205W, strain SCH9, hits give low values
[54] = locus YIL147C, strain SLN1, hits give low values
[55] = locus YJL095W, strain BCK1, hits give low values
[56] = locus YJL128C, strain PBS2, hits give low values
[57] = locus YJL157C, strain FAR1, hits give low values
[58] = locus YJR016C, strain ILV3, hits give low values
[59] = locus YJR066W, strain TOR1 (second series), hits give low values
[60] = locus YJR066W, strain TOR1, hits give low values
[61] = locus YKL048C, strain ELM1, hits give low values
[62] = locus YKL067W, strain YNK1, hits give low values
[63] = locus YKL101W, strain HSL1, hits give low values
[64] = locus YKL193C, strain SDS22, hits give low values
[65] = locus YKL203C, strain TOR2, hits give low values
[66] = locus YLR113W, strain HOG1, hits give low values
[67] = locus YLR133W, strain CKI1, hits give low values
[68] = locus YLR403W, strain SFP1, hits give low values
[69] = locus YML070W, strain DAK1, hits give low values
[70] = locus YMR001C, strain CDC5, hits give low values
[71] = locus YMR205C, strain PFK2 (second series), hits give low values
[72] = locus YMR277W, strain FCP1, hits give low values
[73] = locus YNL006W, strain LST8, hits give low values
[74] = locus YNL020C, strain ARK1, hits give low values
[75] = locus YNL161W, strain CBK1, hits give low values
[76] = locus YNL183C, strain NPR1, hits give low values
[77] = locus YNL207W, strain RIO2, hits give low values
[78] = locus YNL222W, strain SSU72, hits give low values
[79] = locus YNL307C, strain MCK1 (second series), hits give low values
[80] = locus YOL078W, strain AVO1, hits give low values
[81] = locus YOL136C, strain PFK27, hits give low values
[82] = locus YOR061W, strain CKA2, hits give low values
[83] = locus YOR119C, strain RIO1, hits give low values
[84] = locus YOR231W, strain MKK1, hits give low values
[85] = locus YOR329C, strain SCD5, hits give low values
[86] = locus YPL031C, strain PHO85, hits give low values
[87] = locus YPL153C, strain RAD53, hits give low values
[88] = locus YPL204W, strain HRR25, hits give low values
[89] = locus YPL209C, strain IPL1, hits give low values
[90] = locus YPL256C, strain CLN2, hits give low values
[91] = locus YPR025C, strain CCL1, hits give low values
[92] = locus YPR106W, strain ISR1, hits give low values
[93] = locus YPR111W, strain DBF20, hits give low values
[94] = strain NNK1, hits give low values
[95] = strain TSCII, hits give low values

Measured: normalized growth

O=C(NNc1c(Cl)cc(Cl)cc1Cl)NC(=O)c1ccccc1F
inactive: [1] 0.997 | [2] 0.982 | [3] 0.998 | [4] 1.02 | [5] 1.02 | [6] 0.996 | [7] 1 | [8] 0.905 | [9] 1.02 | locus YJL187C, strain SWE1, hits give low values 0.999 | [10] 1 | [11] 0.99 | [12] 1.02 | [13] 0.936 | [14] 1.02 | [15] 0.992 | [16] 0.965 | [17] 1 | [18] 1.02 | [19] 1.01 | locus YNL128W, strain TEP1, hits give low values 1.01 | [20] 0.989 | [21] 0.986 | [22] 1 | [23] 1.04 | [24] 1.01 | [25] 0.986 | [26] 0.966

O=C(NNc1ccc(Cl)cc1)c1ccc(F)cc1F
active: [41] 0.404 | [46] 0.547 | [50] 0.345 | [8] 0.372 | [55] 0.271 | [59] 0.606 | [61] 0.747 | [66] 0.373 | [67] 0.701 | [69] 0.54 | [79] 0.451 | [81] 0.616 | [82] 0.399 | [90] 0.487
inactive: [27] 0.937 | [28] 0.942 | [29] 0.952 | [30] 0.946 | [31] 0.942 | [32] 0.95 | [33] 0.959 | [3] 0.949 | [34] 0.959 | [35] 0.967 | [36] 0.701 | [37] 0.938 | [38] 0.949 | [39] 0.967 | [40] 0.701 | [42] 0.755 | [43] 0.971 | [44] 0.944 | [45] 0.952 | [47] 0.958 | [48] 0.718 | [49] 0.63 | [51] 0.747 | [52] 0.762 | [53] 0.663 | [54] 0.953 | [56] 0.897 | [57] 0.736 | [58] 0.94 | [60] 0.759 | [62] 0.752 | [63] 0.784 | [64] 0.949 | [65] 0.855 | [68] 0.744 | [70] 0.942 | [71] 0.826 | [72] 0.956 | [73] 0.968 | [74] 0.765 | [75] 0.947 | [76] 0.777 | [77] 0.946 | [78] 0.946 | [80] 0.948 | [83] 0.796 | [84] 0.695 | [85] 0.95 | [86] 0.766 | [87] 0.696 | [88] 0.723 | [89] 0.941 | [91] 0.947 | [92] 0.965 | [93] 0.974 | [94] 0.937 | [95] 0.947

Cc1ccc(N2C(=O)CSC2c2ccc(Cl)c(Cl)c2)cc1Cl (stereo not drawn)
inactive: [27] 0.982 | [28] 0.974 | [29] 0.982 | [30] 0.976 | [31] 0.978 | [32] 0.975 | [33] 0.977 | [3] 0.97 | [34] 0.98 | [35] 0.982 | [36] 0.95 | [37] 0.98 | [38] 0.971 | [39] 0.973 | [40] 0.96 | [41] 0.956 | [42] 0.981 | [43] 0.977 | [44] 0.977 | [45] 0.973 | [46] 0.97 | [47] 0.988 | [48] 0.965 | [49] 1.01 | [50] 0.935 | [51] 0.887 | [52] 1.07 | [53] 0.94 | [54] 0.981 | [55] 0.918 | [56] 0.922 | [57] 0.961 | [58] 0.988 | [59] 0.913 | [60] 0.995 | [61] 0.957 | [62] 0.959 | [63] 0.953 | [64] 0.977 | [65] 1.01 | [67] 0.947 | [68] 0.95 | [69] 0.943 | [70] 0.975 | [71] 0.977 | [72] 0.981 | [73] 0.976 | [74] 0.933 | [75] 0.977 | [76] 0.994 | [77] 0.968 | [78] 0.988 | [79] 0.942 | [80] 0.982 | [81] 0.928 | [82] 0.953 | [83] 1.03 | [84] 0.937 | [85] 0.972 | [86] 0.957 | [87] 0.984 | [88] 0.933 | [89] 0.976 | [91] 0.977 | [92] 0.971 | [93] 0.962 | [94] 0.959 | [95] 0.981
active: [8] 0.808 | [66] 0.791 | [90] 0.826

O=C1CSC(c2ccc(Cl)c(Cl)c2)N1c1ccc(F)cc1 (stereo not drawn)
active: [4] 0.886
inactive: [1] 0.988 | [2] 0.975 | [3] 0.964 | [5] 0.968 | [6] 0.988 | [7] 0.975 | [8] 0.95 | [9] 0.985 | [10] 0.974 | [11] 0.939 | [12] 0.985 | [13] 0.994 | [14] 1 | [15] 0.942 | [16] 0.947 | [17] 0.95 | [18] 0.994 | [19] 0.989 | [20] 0.962 | [21] 0.93 | [22] 0.988 | [23] 0.906 | locus YOL006C, strain TOP1, hits give low values 0.889 | [24] 0.971 | [25] 0.977 | [26] 0.85

O=C1CSC(c2ccc(C(F)(F)F)cc2)N1c1ccc(C(F)(F)F)cc1 (stereo not drawn)
active: [66] 0.829
inactive: [27] 0.998 | [28] 1 | [29] 0.997 | [30] 1 | [31] 1 | [32] 1 | [33] 0.999 | [3] 1 | [34] 0.996 | [35] 0.997 | [36] 0.952 | [37] 1.01 | [38] 1 | [39] 1 | [40] 0.966 | [41] 0.911 | [42] 0.968 | [43] 1 | [44] 0.986 | [45] 0.994 | [46] 0.95 | [47] 0.993 | [48] 0.962 | [49] 0.972 | [50] 0.979 | [8] 0.878 | [51] 0.897 | [52] 0.936 | [53] 0.885 | [54] 1 | [55] 0.933 | [56] 0.939 | [57] 0.976 | [58] 1 | [59] 0.951 | [60] 0.936 | [61] 0.968 | [62] 0.946 | [63] 0.923 | [64] 1 | [65] 1.02 | [67] 0.949 | [68] 0.949 | [69] 0.924 | [70] 1 | [71] 0.942 | [72] 0.999 | [73] 1 | [74] 0.957 | [75] 1.01 | [76] 0.898 | [77] 0.995 | [78] 1 | [79] 0.941 | [80] 1.01 | [81] 0.937 | [82] 0.943 | [83] 1.03 | [84] 0.914 | [85] 1 | [86] 0.97 | [87] 0.96 | [88] 0.959 | [89] 1.01 | [90] 0.871 | [91] 0.998 | [92] 0.988 | [93] 0.979 | [94] 0.98 | [95] 0.999
